HPGD inh: blocks human HPGD enzyme activity; purified HPGD, NADH fluorescence kinetic, PGE2 substrate; Potency, µM, for the others: at the top dose activity change, negative = inhibition, most hits filed as inhibitors; 150,000 tested, 4.3% active; AID 894; active = well fitted inhibition curve with a large enough effect, not every such curve was filed as active; inconclusive = small, poorly fitted or top-dose-only effect, or another doubt; inactive = no such curve, though single readings can be large or run the other way
Target sequence (P15428 whole entry, looked up): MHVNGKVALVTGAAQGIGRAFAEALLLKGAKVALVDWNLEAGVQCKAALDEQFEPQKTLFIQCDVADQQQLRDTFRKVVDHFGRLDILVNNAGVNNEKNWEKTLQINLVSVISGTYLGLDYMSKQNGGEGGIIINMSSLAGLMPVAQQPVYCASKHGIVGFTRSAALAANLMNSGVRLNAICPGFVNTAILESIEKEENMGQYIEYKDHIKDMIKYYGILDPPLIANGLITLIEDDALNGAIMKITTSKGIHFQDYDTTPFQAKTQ
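NADH formation kinetics: reaction with 30 uM PGE2 and 1 mM NAD+ (final), 20 nM enzyme, Tris-HCl pH 8 with Tween 20, after 15 min compound preincubation at room temperature. Fluorescence change, last versus first of five reads.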
Luc counter: counter-screen: inhibitors of Kinase-Glo firefly luciferase; 200,000 tested, 0.28% active; Kinase-Glo luciferase, ATP luminescence, 8 min; Q27757; Potency, µM (top dose mostly 38.3 µM), without a hit: at the highest dose activity change, negative = inhibition, usual class: inhibitors; note: nearly all actives have a fitted effect of over 60% in size
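Recombinant Kinase-Glo luciferase, 10 uM ATP (linear range), luciferin; imidazole pH 7.2 / KCl / MgCl2 / Tween / BSA buffer; 8 min RT; luminescence.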
ALDH1A1 inh: inhibitors of human aldehyde dehydrogenase 1A1; Purified ALDH1A1, NADH fluorescence, propionaldehyde substrate; 220,000 tested, 7.3% active; AID 1030; Potency, µM (series often up to 75.3 µM), for the others: at the top dose activity, negative = inhibition, actives largely listed as inhibitors; P00352; active = well fitted inhibition curve with a large enough effect, not every such curve was filed as active; inconclusive = small, poorly fitted or top-dose-only effect, or another doubt; inactive = no such curve, though single readings can be large or run the other way;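 note: plate controls were no enzyme wells and a reference inhibitor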
Target sequence (P00352 whole entry, looked up): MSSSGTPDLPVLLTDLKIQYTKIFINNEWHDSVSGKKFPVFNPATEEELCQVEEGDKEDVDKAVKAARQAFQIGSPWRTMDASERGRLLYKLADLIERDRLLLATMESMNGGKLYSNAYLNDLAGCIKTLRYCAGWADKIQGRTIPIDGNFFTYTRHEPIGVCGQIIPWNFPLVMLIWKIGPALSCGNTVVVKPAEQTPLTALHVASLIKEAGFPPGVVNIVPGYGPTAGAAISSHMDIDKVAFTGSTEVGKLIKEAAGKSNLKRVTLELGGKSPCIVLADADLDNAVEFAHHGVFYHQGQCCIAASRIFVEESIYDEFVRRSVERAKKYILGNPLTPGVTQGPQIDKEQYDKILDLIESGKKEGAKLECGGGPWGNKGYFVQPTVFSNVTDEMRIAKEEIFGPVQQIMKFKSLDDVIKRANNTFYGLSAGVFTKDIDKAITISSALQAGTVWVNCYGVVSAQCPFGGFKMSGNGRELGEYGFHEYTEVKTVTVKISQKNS
LMNA splice mod: LMNA splicing modulation; 200,000 tested, 0.01% active; AID 1487; HeLa LMNA splicing GFP/RFP minigene ratio, 48 h; Potency, µM (series often up to 46.1 µM), for the others: top-dose ratio change, negative = inhibition, actives largely listed as inhibitors; active = well fitted inhibition curve with a large enough effect in the signal ratio, with a control signal flat, not every such curve was filed as active; inconclusive = small, poorly fitted or top-dose-only effect, or effect the other way, or a change in a side signal; the % refers to the signal ratio
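Read-out is the ratio of GFP to DsRed2 object intensity, acquired by 488 nm laser-scanning cytometry on HeLa lamin A-EGFP minigene reporter cells. Compound incubation 48 hrs at 37 °C in Opti-MEM with 2% FBS; DMSO 0.5% final.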
IMPase Li inh: IMPase inhibition in cells with lithium potentiation; Potency, µM (highest dose often 59.4 µM), inactives show at the highest dose activity, negative = IMPase inhibition, hits mostly inhibitors; CHO-M1 cells, IP1 TR-FRET (IP-One), carbachol + lithium; AID 1457; 210,000 tested, 0.35% active;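 note: IP1 builds up when IMPase is blocked and the TR-FRET signal falls; plate controls were basal vehicle for no effect and high inhibitor control for full effect; nearly all actives have a fitted effect of over 50% in size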
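CHO cells stably expressing M1 receptor (2000/well, cultured 16–30 h) treated 30 min at 37C with compound plus low lithium. Cytosolic IP1 by TR-FRET (665/620 ratio and 620 channel) after 10 min lysis; AC50 by Hill fit.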
An asterisk follows results filed as active; ? = inconclusive; / = no result shown; ! = not active in a repeat; [ ] = dose if it differs, or a comment. Rows were chosen to be rich in hits. Some 9% of all compounds tested hit in one or more screens of this group. Unless noted, calls come from the whole dose curve; as a rule, active = well fitted curve in the direction sought with a large enough effect; inconclusive = small, poorly fitted or top-dose-only effect, or another doubt; inactive = no such curve, though single readings can be large; an effect the other way counts as inactive or inconclusive. Unless noted, % is set by controls: 0 for no effect and ±100 for the full control effect; potency is the fitted concentration of half-maximal effect.

SMILES	HPGD inh	Luc counter	ALDH1A1 inh	LMNA splice mod	IMPase Li inh
CC(C)Oc1ccc(Cc2c(O)[nH]c(=O)[nH]c2=O)cc1	-5%	0%	-10%	1%	-8%[38.3 µM]
CC1(C)CC(=O)C2=C(C1)OC(N)=C([N+](=O)[O-])C2c1ccc(C#N)s1 (stereo unspecified)	/	-3%	20µM*	/	9%
N[C@H](Cc1ccccc1)c1nn[nH]n1	0%	-7%[7.66 µM]	-9%[13.5 µM]	/	3%
O=C(CN1CCCCC1)c1ccccc1Cl	-18%	1%	13µM*	-3%	-1%
CC[C@@]1(O)C(=O)OCc2c1cc1n(c2=O)-c2cc3ccccc3nc2C1	?	1%[39.9 µM]	?	/	?
O=C=NC1CCCCC1	-4%	/	28µM*!	/	-20%
CC(C)[C@@]1(NC(=O)[C@H]2CC3c4cccc5[nH]cc(c45)C[C@H]3N(C)C2)O[C@@]2(O)C3CCCN3C(=O)[C@@H](Cc3ccccc3)N2C1=O (stereo partly specified)	/	/	-2%	?	4%
Cc1ccc(N)cc1[N+](=O)[O-]	-8%	/	?	/	10%
CN(C)C(=S)SSC(=S)N(C)C	0.71µM*	-2%	0.079µM*	?	27%
CNC(=O)Oc1cccc(-c2cn3cc(OC(=O)NC)ccc3n2)c1	?	-23%	?	-7%	5%
CCCCNC(=O)n1c(NC(=O)OC)nc2ccccc21	-6%	/	?	/	13%
CCN(CC)C(=O)c1ccc(N2C(=O)C3CC=C(Cl)CC3C2=O)cc1 (stereo unspecified)	13µM*	3%	-6%	6%	12%[38.3 µM]
C[C@@H](C(=O)O)c1ccc(C(=O)c2cccs2)cc1	-18%	-1%[17.1 µM]	-1%[20.9 µM]	?	-27%
CCOC(=O)c1c(/N=C/C2C(=O)NC(=S)NC2=O)sc(C)c1C	/	-1%	20µM*	/	-1%
C[C@]12N[C@@H](Cc3ccccc31)c1ccccc12	-1%	0%	-2%	-3%	13%
CN(CCC(=O)O)C1=Nc2ccc(Cl)cc2C(c2ccccc2)=[N+]([O-])C1	-5%	2%[7.66 µM]	7%[13.5 µM]	/	-3%
O=C(O)C[O][Sb][O]CC(=O)O	0%	-2%[7.66 µM]	11%[13.5 µM]	/	2%
Cc1cccc(NC(=O)c2cccc(NS(=O)(=O)c3ccc(Cl)cc3)c2)c1	13µM*	-4%	?	?	43%[38.3 µM]
O=C1/C(=C/c2cccnc2)SC(=NCc2ccccc2)N1Cc1ccccc1	/	-2%	0.56µM*	?	18%
CCN1C[C@]2(C)CC[C@H](O)[C@@]34C5C[C@@H]6[C@@H](OC)C[C@@](O)(C5[C@H]6O)[C@@H](CC23)[C@@H]14 (stereo partly specified)	3%	2%	-12%	/	5%
CC(C)(C)C(=O)CP(=O)(O)O	-3%	1%[7.66 µM]	2%[13.5 µM]	/	0%
NC(=S)N/N=C/c1coc2ccccc2c1=O	-19%	2%	14µM*	-5%	10%
Cc1ccc(C(=O)n2c(N)nc3ccccc32)cc1	/	11µM*	7%	/	10%
CCOC(=O)CC1=C(C(=O)OCC)C2(C(=O)N1CC(=O)OC)C(C#N)=C(N)Oc1ccccc12 (stereo unspecified)	-9%	-3%	1.1µM*	9%	-4%[38.3 µM]
C[C@@H]1O[C@H](OC2[C@@H](O)[C@H](O)C(O)[C@H](O)[C@H]2O)[C@@H](N)C[C@@H]1N=C(N)C(=O)O (stereo partly specified)	-1%	-2%[7.66 µM]	-10%[13.5 µM]	/	0%
SMILES	HPGD inh	Luc counter	ALDH1A1 inh	LMNA splice mod	IMPase Li inh
CC(C)OC(=O)Nc1cccc(Cl)c1	13µM*	-3%	-1%	-4%	-2%
Cn1cc(C(=O)c2ccccc2)c2ccccc21	-14%	-3%	-10%	-7%	-19%[38.3 µM]
C[C@H](NC(=O)[C@@H](N)Cc1ccc(O)cc1)C(=O)NCC(=O)N(C)[C@@H](Cc1ccccc1)C(=O)N[C@H](CO)CCS(C)=O (stereo partly specified)	/	/	6%	/	2%
CCCCCC[C@H]1C(=O)O[C@H](C)[C@H](NC(=O)c2cccc(NC=O)c2O)C(=O)O[C@@H](C)[C@@H]1OC(=O)CC(C)C	?	0%	?	/	28%
c1ccc(C2CO2)cc1 (stereo unspecified)	-8%	/	6%	/	12%
COc1cc(C=C2C(=O)NC(=O)NC2=O)ccc1O	/	/	19µM*	/	/
CCOc1ccc(/C=C2/C(=O)NC(=O)N(CCc3ccc(F)cc3)C2=O)cc1	10µM*	-5%	1.4µM*	-8%	-4%
CC(C)C[C@H](NC(=O)[C@H](Cc1ccccc1)NC(=O)CNC(=O)[C@@H](NC(=O)[C@@H](N)Cc1ccc(O)cc1)[C@H](C)O)C(=O)N[C@H](C(=O)O)[C@H](C)O	/	/	11%	/	10%
S=c1[nH]nc(C2CC2)n1Cc1ccccc1	/	-1%	14µM*	-11%[46 µM]	31%
CC(C)Nc1ccc(Nc2ccccc2)cc1	-14%	/	8.9µM*	1.4µM*	44%
O=[N+]([O-])c1ccc(-c2[se]c3ccccc3c2I)cc1	-25%	-4%[39.9 µM]	?	/	-4%
COc1cc(CCN)c(OC)c(OC)c1	-2%	-6%[7.66 µM]	8%[13.5 µM]	/	1%
O=[N+]([O-])c1cc(Cl)c(Cl)c(Cl)c1	-3%	/	?	/	15%
O=Cc1cn(Cc2ccc(F)cc2)c2ccccc12	/	-4%	0.13µM*	17%[46 µM]	9%
Brc1c(NC2=NCCN2)ccc2nccnc12	22µM*!	-1%	16µM*!	?	0%
CCN(CC)C(=O)c1ccc(NC(=O)Cn2nc(C)c3ccccc3c2=O)cc1	10µM*	-2%	?	-8%	18%[38.3 µM]
Cc1ccc(S(=O)ON2CCC(C(=O)O)(c3ccccc3)CC2)cc1 (stereo unspecified)	-9%	0%[7.66 µM]	15%[13.5 µM]	/	-6%
O=C(O)C1Sc2[nH]c(=O)sc2C2c3cc(Cl)ccc3OC(=O)C12 (stereo unspecified)	?	-1%	13µM*	0%	-12%[38.3 µM]
CN1C(=O)NC(c2cccc(O)c2)C(C(=O)c2cccs2)C1(O)C(F)(F)F (stereo unspecified)	-7%	-9%	0.79µM*	0%	4%[38.3 µM]
CCCN1CCC[C@@H]2Cc3n[nH]cc3C[C@H]21	-13%	-5%	-4%	?	-12%
O=C1NC(=O)N(c2ccccc2)C(=O)/C1=C\C=C\c1ccccc1	/	/	10µM*	?	/
O=C(Cc1ccccc1)N1CCN(Cc2c[nH]c3ccccc23)CC1	-9%	13%	25µM*	?	2%[38.3 µM]
CC/C(=N\Nc1ccccc1)c1c(O)[nH]c(=O)[nH]c1=O	/	/	-1%	/	/
COc1cccc(-c2cc(C(F)(F)F)n3nc(C(=O)N4CCC5(CC4)OCCO5)cc3n2)c1	11µM*	-1%	13µM*	-1%	3%[38.3 µM]
COC(=O)N(c1ccccc1)P1(=S)OCCO1	8.9µM*	4%	4µM*	3%	0%[38.3 µM]
CC(C)C[C@H]1C(=O)N2CCCC2[C@]2(O)O[C@](NC(=O)[C@@H]3C=C4c5cccc6[nH]c(Br)c(c56)C[C@H]4N(C)C3)(C(C)C)C(=O)N12 (stereo partly specified)	-27%	-3%	1%	?	10%
[N-]=[N+]=CC(=O)CC[C@H](N)C(=O)O	-5%	-1%[7.66 µM]	3%[13.5 µM]	/	-11%
N#CC(c1ccc(Cl)nn1)c1c(F)cccc1Cl (stereo unspecified)	/	-2%	14µM*	/	4%
Oc1cc(Cl)cc(Cl)c1	-9%	/	14%	/	1%
